Experimental data reported in PubChem BioAssay (EPA / NIEHS).
More than one record can exist for a structure, and the calls need not agree. Active and inactive are the calls of the source. How the source made its calls: active means hit-call score of the fitted dose curve at least 0.9, where 1 is the maximum; inactive means score below 0.9.

These compounds were tested against Transcriptional activator Myb (Homo sapiens) (UniProt P10242) (assay: ATG_Myb_CIS: Attagene CIS-FACTORIAL HepG2 Assay for human Myeloblastosis (Myb) Proto-Oncogene Transcription Factor (AID 2282986)). Conditions: HepG2 Attagene CIS-FACTORIAL Myb reporter transcription; actives raise or lower the signal.
Sequence of Transcriptional activator Myb (Homo sapiens) (P10242 whole entry, looked up): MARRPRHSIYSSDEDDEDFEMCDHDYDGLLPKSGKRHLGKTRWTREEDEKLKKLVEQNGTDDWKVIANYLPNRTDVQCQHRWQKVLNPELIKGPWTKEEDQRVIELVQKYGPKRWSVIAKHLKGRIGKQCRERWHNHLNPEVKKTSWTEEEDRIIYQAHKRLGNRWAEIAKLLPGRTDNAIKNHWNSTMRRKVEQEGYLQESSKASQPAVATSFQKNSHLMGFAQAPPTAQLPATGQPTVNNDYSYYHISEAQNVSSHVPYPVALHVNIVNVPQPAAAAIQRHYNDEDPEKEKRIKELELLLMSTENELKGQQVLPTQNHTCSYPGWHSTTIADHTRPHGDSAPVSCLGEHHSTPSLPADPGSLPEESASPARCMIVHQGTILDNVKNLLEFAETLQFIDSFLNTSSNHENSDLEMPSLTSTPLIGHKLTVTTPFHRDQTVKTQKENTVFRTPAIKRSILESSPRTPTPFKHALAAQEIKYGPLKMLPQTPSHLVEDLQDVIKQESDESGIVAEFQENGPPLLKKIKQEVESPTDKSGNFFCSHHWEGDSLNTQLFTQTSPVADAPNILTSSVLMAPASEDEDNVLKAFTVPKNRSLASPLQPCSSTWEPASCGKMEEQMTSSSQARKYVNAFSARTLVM
Method: ATG_CIS is a cell-based, multiplexed-readout assay that uses HepG2, a human liver cell line, with measurements taken at 24 hours after chemical dosing in a 24-well plate.ATG_Myb_CIS is one of 52 assay component(s) measured or calculated from the ATG_CIS assay. It is designed to make measurements of mRNA induction, a form of inducible reporter, as detected with fluorescence intensity signals by Reverse transcription polymerase chain reaction (RT-PCR) and Capillary electrophoresis technology.Data from the assay component ATG_Myb_CIS was analyzed into 1 assay endpoint. This assay endpoint, ATG_Myb_CIS, was analyzed with bidirectional fitting relative to DMSO as the negative control and baseline of activity. Using a type of inducible reporter, measures of mRNA for gain or loss-of-signal activity can be used to understand the reporter gene at the transcription factor-level as they relate to the gene MYB. Furthermore, this assay endpoint can be referred to as a primary readout, because this assay has produced multiple assay endpoints where this one serves a reporter gene function. To generalize the intended target to other relatable targets, this assay endpoint is annotated to the dna binding intended target family, where the subfamily is MYB proteins.
Human liver HepG2 cells are transiently transfected with multiple reporter transcription units (MRTUs) in 6-well plates using FuGene 6 reagent (Roche; 3 ml FuGene/1 mg DNA). The MRTU constructs are regulated by a cis-regulating element (promoter). […] A major difference between the CIS and TRANS system is that in CIS activities of endogenous TFs are measured, whereas the TRANS assay evaluates changes in activities of exogenous, chimeric NR-Gal4 proteins. […] At the end of 24 hour incubation, total RNA was isolated using TriZol reagent (Invitrogen). The isolated RNA is then reverse-transcribed using oligo(dT) primer and Mo-MLV reverse transcriptase (Invitrogen) with DNAse I (Ambion) treatment for 30 min. The one-tenth of the produced cDNA was amplified by PCR using Taq DNA polymerase (Invitrogen) and two reporter sequence-specific primers. The PCR products were fluorescently labeled by primer extension with 6-arboxyfluorescein (6-FAM) 5'-labeled reporter sequence-specific primer (2 min at 95 C, 20 s at 68 C and 10 min at 72 C) and these products were digested with 5U of HpaI (New England Biolabs) for 2h at 37 C. The fragments were purified using Qiaquick PCR columns (Qiagen), analyzed on an ABI 3130xL genetic analyzer (Applied Biosystems) with peak positions identified by using a set of X-rhodamine (ROX)-labeled MapMarker1000 molecular weight standards (BioVentures). The raw capillary electrophoresis data was processed using Attagraph software (Attagene).

Row | Structure (SMILES) | outcome | AC50
1 | CC(C)c1ccccc1N | inactive | 
2 | OCC(F)(F)C(F)(F)C(F)(F)C(F)F | inactive | 
3 | CC(CCl)OP(=O)(OC(C)CCl)OC(C)CCl (stereo not given) | inactive | 
4 | O=C(O)C(F)(F)C(F)(F)C(F)F | inactive | 
5 | OCC(F)(F)C(F)(F)C(F)(F)C(F)(F)C(F)(F)C(F)F | inactive | 
6 | COC(OC(C)=O)c1ccccc1 (stereo not given) | inactive | 
7 | O=S(=O)(OCC(F)F)C(F)(F)F | inactive | 
8 | FC(F)(F)C(F)(F)C(F)(F)C(F)(F)C(F)(F)CCI | inactive | 
9 | CCN(Cc1cccc(S(=O)(=O)O)c1)c1ccc(C(=C2C=CC(=[N+](CC)Cc3cccc(S(=O)(=O)O)c3)C=C2)c2ccc(O)cc2S(=O)(=O)[O-])cc1 | inactive | 
10 | FC(F)(F)C(F)(F)C(F)(F)C(F)(F)CCI | inactive | 
11 | CCCCCCC(C)OC(=O)CCCCC(=O)OC(C)CCCCCC (stereo not given) | inactive | 
12 | O=C(O)C(F)(F)C(F)(F)F | inactive | 
13 | O=C(O)C(F)(F)C(F)(F)C(F)(F)C(F)(F)C(F)(F)C(F)(F)C(F)(F)C(F)(F)C(F)(F)C(F)(F)C(F)(F)C(F)(F)C(F)(F)F | inactive | 
14 | CCc1c(Br)c(Br)c(Br)c(Br)c1Br | inactive | 
15 | O=S(=O)(O)c1ccc2ccccc2c1 | inactive | 
16 | OCCCC(F)(F)C(F)(F)C(F)(F)C(F)(F)C(F)(F)C(F)(F)C(F)(F)F | inactive | 81.7 µM (active)
17 | OC[C@@H](O)[C@@H](O)[C@H](O)[C@@H](O)CO | inactive | 
18 | O=C(O)C=C(C(F)(F)F)C(F)(F)F | inactive | 
19 | FC(F)(F)C(F)(F)C(F)(F)CI | inactive | 

Row | Structure (SMILES) | outcome | AC50
20 | C(=C(c1ccccc1)c1ccccc1)c1ccccc1 | inactive | 
21 | C=CC(F)(F)C(F)(F)C(F)(F)C(F)(F)C(F)(F)C(F)(F)C(F)(F)C(F)(F)C=C | inactive | 
22 | C=CC/C=C/C/C=C/C/C=C/C | inactive | 
23 | c1ccc(-c2ccccc2-c2ccccc2)cc1 | inactive | 
24 | CC/C=C\CCOC(=O)c1ccccc1 | inactive | 
25 | O=S(=O)(O)C(F)(F)C(F)(F)C(F)(F)C(F)(F)C(F)(F)C(F)(F)C(F)(F)F | inactive | 160 µM (active)
26 | FC(F)(F)C(F)(F)C(F)(F)C(F)(F)C(F)(F)C(F)(F)CC1CO1 (stereo not given) | inactive | 
27 | CCCCCCCCCCCCCCCC[N+](C)(C)Cc1ccccc1 | inactive | 
28 | Nc1cc(Cl)c(N)c(Cl)c1 | inactive | 
29 | COC(=O)C1CCC(C(=O)OC)CC1 (stereo not given) | inactive | 
30 | CC(C)(C)c1ccc(OC2CCCCC2O)cc1 (stereo not given) | inactive | 
31 | O[Si](c1ccccc1)(c1ccccc1)c1ccccc1 | inactive | 
32 | CCc1ccc(C(c2ccc(CC)cc2)C(Cl)Cl)cc1 | inactive | 
33 | FC(F)(F)C(F)(F)C(F)(F)C(F)(F)C(F)(F)C(F)(F)C(F)(F)Br | inactive | 
34 | Oc1ccc(Nc2ccccc2)cc1 | inactive | 
35 | CN(C)Cc1ccccc1O | inactive | 
36 | OCCCC(F)(F)C(F)(F)C(F)(F)F | inactive | 
37 | O=C(O)C(F)(F)C(F)(F)C(F)(F)C(F)(F)F | inactive | 
38 | FC(F)(F)C(F)(F)C(F)(F)N(C(F)(F)C(F)(F)C(F)(F)F)C(F)(F)C(F)(F)C(F)(F)F | inactive | 
